About 2,000 (0.49%) of roughly 410,000 compounds were called active. Inconclusive results (about 8%) are left out. The call rests on the fitted dose curve; tested in HEK293 reporter line. For the sample, actives were picked, then their nearest neighbours and some compounds at random.
Potency means the concentration at half of the fitted maximal effect.

The assay is described as follows: qHTS Assay for Foot and Mouth Disease Virus Antivirals: Primary Screen against the MLPCN compound library. Further: nearly all actives have a fitted effect of over 55% in size. To be noted: FMDV antiviral cell-based qHTS; series mostly up to 57.9 µM; activity, negative = inhibition: at the top concentration. On the technique in general: qHTS replaces the single test concentration by a dilution series.
Turning to `O=C(NCCc1nc(-c2ccc(F)cc2)no1)c1ccc(F)cc1`, the “activity, negative = inhibition” value is -36.1% (inactive).

In the case of `COc1cc2c(cc1OC)CN(C(=O)c1cc(Cl)nc(Cl)c1)CC2`, the “activity, negative = inhibition” value was -38.8% (inactive). Still for that read-out and setting: the figure for `Fc1ccc(CN2CCN3CCCC3C2C2CCCCC2)cc1F` (configuration not stated) is -43.8% (inactive). The same measure, in the same setting: the figure for `COc1ccc2c(Cl)c(C(=O)OCC(=O)c3ccc4c(c3)NC(=O)CO4)sc2c1Cl` is -31% (inactive); for `COc1cc(/C=C2\SC(=O)N(c3cccc(Cl)c3)C2=O)cc([N+](=O)[O-])c1O` it is -35% (inactive). In the case of `CCCOc1ccccc1C(=O)N(Cc1cccc(Br)c1)C1CCS(=O)(=O)C1` (configuration not stated), the “activity, negative = inhibition” value was -49.6% (inactive). Same read-out and setting: the value for `COc1ccc(CNC(=O)C[C@H]2C[C@H](C(=O)N(C(C)C)C(C)C)[C@@]3(C)c4[nH]c5ccc(Cl)cc5c4CCN3C2=O)cc1OC` was -38.9% (inactive); that for `Cc1ccc(/C=C2/C(=N)N3N=C(CC(=O)N4CCCC4)SC3=NC2=O)o1` was -19.8% (inactive); that for `Cc1nn(Cc2ccc(Cl)cc2)c(=O)n1N(C)c1ncc(C(F)(F)F)cc1Cl` was -32.6% (inactive). `COc1ccc(C=NNc2nc3ccccc3s2)cc1`: the Potency was 15.8 µM (active). With `COc1ccc(C)cc1NC(=O)/C=C/c1ccc(OC)c(S(=O)(=O)N2CCOCC2)c1`, the “activity, negative = inhibition” value is -31.7% (inactive). Regarding `CC(=O)N1CCN(c2ccc(NC(=O)c3cccc(F)c3)cc2)CC1`, the “activity, negative = inhibition” value was 124% (inactive). Same read-out and setting: the figure for `COc1ccc(NC(=S)N2CCN(Cc3ccc(C)cc3)CC2)cc1` is -30.3% (inactive); for `CCOC(=O)NC(=O)/C(C#N)=N/Nc1c(F)cccc1F` it is -29.8% (inactive).

With `Cc1ccc(S(=O)(=O)N2CCN(C(=O)CCCN3C(=O)NC4(CCCC4)C3=O)CC2)cc1C`, the “activity, negative = inhibition” value is -33.6% (inactive).

As for `COc1cccc(N2CCN(C(=O)c3ccc4c(Cl)c5c(nc4c3)CCCC5)CC2)c1`, the “activity, negative = inhibition” value is -40.7% (inactive). The same measure, in the same setting: the value for `CCOC(=O)c1sc(NC(=O)c2ccc(S(=O)(=O)N3CCCCC3)cc2)nc1-c1ccccc1` was -41.2% (inactive); that for `Cc1ccc(C(=O)N(CC(=O)Nc2sc(C)c(C)c2C(N)=O)C2CCCC2)cc1` was -39.9% (inactive); that for `COc1ccccc1C(=O)Nc1ccc(C(=O)c2ccccc2)cc1` was -36.3% (inactive).

`COc1ccccc1C(CNC(=O)c1ccc(OCc2c(C)noc2C)cc1)N1CCCC1` (configuration not stated): the “activity, negative = inhibition” value was -34.6% (inactive).

Regarding `Cc1cccc(OCCCCn2nnc3sc4c(c3c2=O)CCC(C)C4)c1` (configuration not stated), the “activity, negative = inhibition” value was -31.6% (inactive). `Cc1cccnc1Nc1nc(-c2ccccn2)cs1`: the Potency was 11.2 µM (active).

As for `O=C(Nc1nc2ccccc2[nH]1)c1ccc(Cl)cc1`, the Potency was 12.6 µM (active). For the compound `COc1ccc(C(=O)NNC(=O)c2ccccn2)cc1`, the “activity, negative = inhibition” value was -98.5% (inactive). In the case of `CC(C)C(=O)N1CCC(CN=Cc2c(O)n(C3CCCCC3)c(=O)n(C3CCCCC3)c2=O)CC1`, the Potency is 25.1 µM (active). Regarding `c1ccc(Sc2cccc3ccccc23)c(CNC2=NCCN2)c1`, the “activity, negative = inhibition” value is -36.1% (inactive). Regarding `CN(c1ccc(OCC(=O)Nc2ccc(S(N)(=O)=O)cc2)cc1)S(=O)(=O)c1ccc(F)cc1`, the “activity, negative = inhibition” value is -36.3% (inactive).

Take `O=C(Oc1ccc(-c2nc(-c3ccccn3)no2)cc1)c1ccccc1`: the Potency is 14.1 µM (active). With `Cc1ccc2nc(-c3ccc(NC(=O)COC(=O)c4ccco4)cc3)sc2c1`, the Potency was 12.6 µM (active). In the case of `Cc1ccc(CSc2nc3ccccc3cc2C=O)cc1`, the “activity, negative = inhibition” value was -33.3% (inactive). For `O=C(OC1C2CCC1C1CN(CCc3ccccc3)CC12)c1ccccc1` (configuration not stated), the “activity, negative = inhibition” value is -32% (inactive). In the case of `c1csc(Cn2nnnc2CN2CCN(c3nc4ccccc4s3)CC2)c1`, the Potency was 17.8 µM (active). `CC(C)(C)NC(=O)c1ccc(COc2ccc(Cl)cc2Cl)o1`: the “activity, negative = inhibition” value is -39.1% (inactive). Regarding `CC(=O)c1ccc(NC(=O)c2cc(S(=O)(=O)N3CCOCC3)ccc2C)cc1`, the “activity, negative = inhibition” value was -36.2% (inactive).

On to `Clc1ccc(OCc2cc(-c3ccccc3)no2)c(Cl)c1`, for which the Potency was 12.6 µM (active). In the case of `Cc1nnc(SCC(=O)N2CCCC2)n1-c1ccc(F)cc1`, the “activity, negative = inhibition” value is -42.8% (inactive). The same measure, in the same setting: the value for `CCOc1ccc(-c2ccc(/C=C3/C(=N)N4C=CSC4=NC3=O)o2)c([N+](=O)[O-])c1` was -9.4% (inactive). Same read-out and setting: the figure for `Cc1cc(OCCOc2cccc3cccnc23)cc(C)c1Cl` is -34.1% (inactive); for `Cc1nn(-c2cccc(Cl)c2)c2c1C(c1ccncc1)C(C#N)=C(N)O2` (configuration not stated) it is -32.2% (inactive); for `COc1ccc(-c2nsc3c(N4CCCCC4)ncnc23)cc1` it is -36.3% (inactive). For the compound `COC(=O)c1[nH]c2ccccc2c1NC(=O)CN1CCN(c2cccc(OC)c2)C(C)C1` (configuration not stated), the Potency is 28.2 µM (active). As to `COc1ccc2nc(C)cc(SCC(=O)N/N=C/c3c(OC)ccc4ccccc34)c2c1`, the “activity, negative = inhibition” value is -36.7% (inactive). With `COc1cccc2cc(-c3nc(-c4ccccc4F)no3)c(=O)oc12`, the “activity, negative = inhibition” value is -45.9% (inactive).

In the case of `COC(=O)c1ccc(-c2nc3ccccc3[nH]2)cc1`, the Potency is 15.8 µM (active). As for `COc1ccc(C(O)(CC(C)C)C(CN2CCOCC2)c2ccccc2)cc1` (configuration not stated), the “activity, negative = inhibition” value is -37.2% (inactive). As for `CCOC(=O)c1cn[nH]c1NC(=S)Nc1ccc(OC)cc1`, the Potency is 17.8 µM (active). Turning to `CCSc1ncc(Cl)c(C(=O)N(Cc2ccccc2Cl)C2CCS(=O)(=O)C2)n1` (configuration not stated), the “activity, negative = inhibition” value is -33.9% (inactive). For the compound `CCCN(CCC)CCCNC(=O)C1CCCN(Cc2nc(-c3ccc(Cl)cc3)oc2C)C1` (configuration not stated), the “activity, negative = inhibition” value is -26.9% (inactive). In the case of `FC(F)C(F)(F)Oc1cccc(Nc2nccn3c(-c4ccc5ccccc5c4)cnc23)c1`, the “activity, negative = inhibition” value is -35.9% (inactive).

With `O=C(CCCc1nc(-c2ccc(Cl)cc2)no1)NC1CCCC1`, the “activity, negative = inhibition” value is -49.9% (inactive). On to `COc1ccc(C)cc1S(=O)(=O)Nc1ccccc1`, for which the “activity, negative = inhibition” value is 103% (inactive). Turning to `CCC1CCCCN1CCCCOc1cccc(Cl)c1` (configuration not stated), the “activity, negative = inhibition” value was -32.7% (inactive). The same measure, in the same setting: the value for `COc1ccc(N2CCN(C(=O)Cn3cnc4c(cnn4-c4ccc(C)cc4)c3=O)CC2)cc1` was -32.4% (inactive); that for `O=c1c2cnn(-c3ccccc3)c2ncn1Cc1ccccc1` was -37.6% (inactive). In the case of `Cc1nc(SCC(=O)Nc2nc3ccccc3s2)c(C#N)c(C)c1C`, the “activity, negative = inhibition” value was -97.5% (inactive). The same measure, in the same setting: the figure for `CC1(C)Cc2ccccc2-c2nnc(-c3ccc4ccccc4n3)n21` is -33.4% (inactive). As to `O=C(NCCC1=CCCCC1)c1ccc(F)cc1`, the Potency was 14.1 µM (active). `COc1cc(SC)ccc1C(=O)Nc1ccc(Br)cn1`: the Potency was 8.91 µM (active). With `COc1ccccc1Nc1cc(C)nc2c(C)ccc([N+](=O)[O-])c12`, the “activity, negative = inhibition” value is -34.1% (inactive). Same read-out and setting: the value for `Cc1ccccc1-c1cnc2c(c1)C(=O)N([C@@H](C)CO)C[C@@H](C)[C@H](CN(C)Cc1ccccc1F)O2` was -11.7% (inactive); that for `COc1ccc(N(C)S(=O)(=O)c2cccc(C(=O)Nc3nc(C)c(C(C)=O)s3)c2)cc1` was -50.3% (inactive). Turning to `O=C(CSc1nc2ccccc2c(=O)n1Cc1ccco1)c1ccc(F)cc1`, the “activity, negative = inhibition” value is -32.3% (inactive).

The values above are taken from PubChem BioAssay AID1347131 (National Center for Advancing Translational Sciences (NCATS), 2019).
